Experiment [1] has as its target Lysosomal acid glucosylceramidase (Homo sapiens) (UniProt P04062). The experiment is described as follows: Glucocerebrosidase-p2 (AID 348; in the data active = potency below about 10 µM; also: potency is read from the fitted curve at half-maximal effect). Conditions: purified GBA, blue fluorogenic substrate, 40 min. The gist of the method:
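Compounds titrated from 0.6 nM upwards against 0.2 nM enzyme in pH 5.9 citric acid/KH2PO4, taurocholate, tween-20; blue fluorogenic substrate 80 uM, 40 min room temperature, stopped and read Ex 365/Em 440 for AC50.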

Experiment [2] has as its target Cytochrome P450 1A2 (Homo sapiens) (UniProt P05177). The experiment can be described thus: p450-cyp1a2 (AID 410; calls by dose curve; also: potency is read from the fitted curve at half-maximal effect). The gist of the method: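 20nM CYP1A2 with 100uM Luciferin-ME (at Km) in 100mM KPO4; compound preincubated 10 min, NADPH regeneration added, 60 min at room temperature. Luciferin quantified by luminescence after detection reagent; normalized to 57 uM furafylline.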

Experiment [3] has as its target Glucocorticoid receptor (Homo sapiens) (UniProt P04150). The experiment can be described thus: GR-GFP Redistribution (AID 450;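 active = compounds whose dose series gives a full or clear partial fitted curve of increased nuclear translocation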; also: potency is read from the fitted curve at half-maximal effect). Conditions: U2OS GR-GFP nuclear translocation, laser cytometry, 2 h.
For experiment [4] the target is unchanged. The experiment is described as follows: GR-EFC Redistribution (AID 451; calls by dose curve; also: potency is read from the fitted curve at half-maximal effect). The conditions noted are these: CHO-K1 GR-EFC translocation, beta-gal luminescence, 2 h. In short, it runs like this: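 CHO-K1 cells stably expressing nuclear-localized β-gal enzyme acceptor and GR fused C-terminally to the enzyme donor fragment; ligand-driven nuclear translocation restores β-gal by complementation. Compounds titrated up to 46 uM final, 2 h at 37 °C; luminescence read.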

The target in experiment [5] is 3',5'-cyclic-AMP phosphodiesterase 4B (Homo sapiens) (UniProt Q07343). The experiment is described as follows: qHTS Assay for Inhibitors of PDE-IV (AID 607; active = well fitted activation curve with a large enough effect in the main read-out, with a control signal flat, not every such curve was filed as active; also: % of control where 0% means no effect). The gist of the method: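 ACTOne HEK293 cells carry a modified cAMP-gated CNG channel and express endogenous PDE4; plated 1000 cells/well, compounds up to 22.9 uM final. Membrane-potential dye fluorescence (ex 535/em 590) was read; parental cells received 10 uM forskolin + 100 uM RO 20-1724.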

Experiment [6] deals with Cytochrome P450 3A4 (Homo sapiens) (UniProt P08684). The experiment can be described thus: qHTS Assay for Inhibitors and Substrates of Cytochrome P450 3A4 (AID 884). Also: % is scaled to controls: 0 for no effect and ±100 for the full control effect; nearly all actives have a fitted effect of over 50% in size. In short, it runs like this:
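20 nM human CYP3A4 with 25 uM Luciferin-PPXE (at KM) in 200 mM KPO4, preincubated 10 min with compound; NADPH regeneration started a 60 min RT reaction. Luciferin detected by luminescence, normalized to 57 uM ketoconazole as full inhibition.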
Background: In qHTS, concentration-response curves come from the screen itself.

Experiment [7] can be described thus: qHTS Assay for Identification of Small Molecule Agonists for Hypoxia Response Element Signaling Pathway (AID 914; active = well fitted activation curve with a large enough effect in the signal ratio, with a control signal flat, not every such curve was filed as active; the % refers to the signal ratio; also: potency is read from the fitted curve at half-maximal effect). Conditions: ME-180 HRE-bla reporter, beta-lactamase ratio, CoCl2, 17 h; activation: stronger effect = higher value. In short, it runs like this: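 In Opti-MEM containing 0.5% dialyzed FBS and 10 mM HEPES, ME-180 HRE-bla cells received a compound titration and EC50 CoCl2. They were incubated 17 hours, then CCF4-loaded 2.5 hours at room temperature before ratio reading.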

Experiment [8] is described as follows: qHTS Assay for Lipid Storage Modulators (AID 1519; calls by dose curve). Conditions: Drosophila S3 cells, BODIPY lipid droplet/cell ratio, laser cytometry, cells loaded with oleic acid; for activity change, negative = inhibition: at 57.5 µM (top of the series). In short, it runs like this: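 Cells seeded at 5,000 per well were treated with compounds over a concentration series and loaded with oleic acid (400 uM, as added). Lipid droplet fluorescence (488 nm excitation, 500-530 nm channel) was read by laser-scanning cytometry and normalized to 20 uM Triacsin C.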

The target in experiment [9] is Dual specificity protein kinase CLK4 (Homo sapiens) (UniProt Q9HAZ1). The experiment can be described thus: qHTS Assay for Inhibitors of CDC-like Kinase 4 (Kinase-Glo Assay) (AID 1770). Also: nearly all actives have a fitted effect of over 65% in size. Also: potency is read from the fitted curve at half-maximal effect. In short, it runs like this: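 Luminescent ATP-depletion read-out (Kinase-Glo) after 4.5 h room-temperature reaction of Clk4 (25 nM final) with RS peptide (100 uM) and ATP (1 uM), pH 7.5 Tris buffer with MgCl2 and DTT.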

For experiment [10] the target is unchanged. The experiment can be described thus: qHTS Assay for Inhibitors of CDC-like Kinase 4 (ADP-Glo Assay) (AID 1771). Also: nearly all actives have a fitted effect of over 70% in size. Also: potency is read from the fitted curve at half-maximal effect. In short, it runs like this:
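25 nM Clk4 with 100 uM RS repeat peptide and 1 uM ATP (final) in buffer with 2 mM MgCl2, 0.5 mM EGTA, 2.5 mM DTT, 0.01% Triton X-100; 1 h at room temperature; ADP-Glo luminescence for ADP formed.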

Experiment [11] has the same target. The experiment can be described thus: qHTS Assay for Inhibitors of CDC-like Kinase 4 (ADP-FP Assay) (AID 1795).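 Also: recombinant human CLK4 phosphorylating RS repeat peptide at 1 µM ATP; % is scaled to controls: 0 for no effect and ±100 for the full control effect; nearly all actives have a fitted effect of over 60% in size.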 In short, it runs like this:
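Kinase activity was measured as ADP production using Transcreener orange tracer (4 nM) and ADP antibody (1 ug/mL) fluorescence polarization, with ADP calculated from a calibration curve. The 1 h reaction contained 6.25 nM Clk4, 1 uM ATP and 100 uM RS peptide at pH 7.5 with Mg2+.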

Experiment [12] addresses Ubiquitin carboxyl-terminal hydrolase 1 (Homo sapiens) (UniProt O94782). The experiment is described as follows: Inhibitors of USP1/UAF1: Pilot qHTS (AID 504865). Also: nearly all actives have a fitted effect of over 35% in size. Also: potency is read from the fitted curve at half-maximal effect. In short, it runs like this:
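Deubiquitinase activity followed as kinetic rhodamine fluorescence release from 150 nM Ub-Rho. 1 nM USP1/UAF1 with compound, after 15 min room-temperature preincubation, in HEPES pH 7.8 buffer containing TCEP, EDTA, BSA and Tween-20.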

A short description of experiment [13]: Primary qHTS for small molecule stabilizers of the endoplasmic reticulum resident proteome: Secreted ER Calcium Modulated Protein (SERCaMP) assay (AID 1508630). Also: % is scaled to controls: 0 for no effect and ±100 for the full control effect. The gist of the method:
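GLuc-SERCaMP-expressing SH-SY5Y cells, pretreated 16 h with compound, are challenged with thapsigargin to empty ER calcium stores; after 4 h, coelenterazine is added directly to the medium and luminescence is imaged.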

Experiment [14] can be described thus: AP1 Signaling Pathway (AID 357; active = well fitted curve in either direction with a large enough effect, not every such curve was filed as active;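 also: ME-180 reporter cells stimulated with EGF at its EC50 level; % is scaled to controls: 0 for no effect and ±100 for the full control effect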). Conditions: ME-180 AP-1-bla reporter, EGF-induced, beta-lactamase ratio, 5 h; at 7.69 µM (top of the series) unless noted. The gist of the method:
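Titration-series screen for positive or negative modulators of EC50 EGF-induced signaling in ME-180 cells carrying an AP-1-driven beta-lactamase reporter. After 5 hours at 37 degrees Celsius, CCF4 460nm/530nm emission ratio gave %Activity; AC50 values derived.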

The nature of experiment [15]: NFAT Signaling Pathway (AID 444; active = well fitted curve in either direction with a large enough effect, not every such curve was filed as active;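 also: carbachol stimulus at about its EC50 of 1 µM final; % is scaled to controls: 0 for no effect and ±100 for the full control effect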). Conditions: Jurkat NFAT-bla M1, carbachol, beta-lactamase ratio, 5 h; at 7.69 µM (top of the series) unless noted. In short, it runs like this:
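Jurkat cells carrying an NFAT-driven β-lactamase reporter and co-transfected muscarinic M1 receptor were treated with compound plus carbachol (1 uM final, an EC50 level) for 5 h at 37 °C. CCF4 loading followed for 1 h at RT; 460/530 nm ratio gave %activity.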

The nature of experiment [16]: Stat Signaling Pathway (AID 446; active = well fitted curve in either direction with a large enough effect, not every such curve was filed as active;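 also: ME-180 cervical cancer cells given 40 pM IL-6 alongside compound; SIE-controlled beta-lactamase reporter measured as 460/530 nm FRET emission ratio; % is scaled to controls: 0 for no effect and ±100 for the full control effect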). Conditions: ME-180 (cervical carcinoma) SIE beta-lactamase reporter, IL-6 stimulated, 5 h; at 7.69 µM (top of the series) unless noted. In short, it runs like this:
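ME-180 SIE-bla cells; overnight plating; cpd + IL-6 40 pM, 5 h, 37 C; LiveBLAzer 2.5 h RT; 460/530 nm emission ratio. Normalized to 300 pM IL-6 and 125 nM JAK inhibitor controls.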

Experiment [17] addresses Mitogen-activated protein kinase 10 (Mus musculus) (UniProt Q61831). The experiment can be described thus: JNK3 AlphaScreen Assay (AID 530; active = well fitted curve in either direction with a large enough effect, not every such curve was filed as active). The gist of the method: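 Inhibitors reduce antibody binding to phosphorylated biotin-cJun, lowering AlphaScreen luminescence. Lysates from HepG2 cells pre-activated by IL-1beta plus TNF-alpha supplied JNK3; compounds were titrated.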

In experiment [18] the target is Cytochrome P450 2C9 (Homo sapiens) (UniProt P11712). The experiment can be described thus: qHTS Assay for Inhibitors and Substrates of Cytochrome P450 2C9 (AID 883). Also: % is scaled to controls: 0 for no effect and ±100 for the full control effect; nearly all actives have a fitted effect of over 60% in size. The gist of the method:
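Human CYP2C9 (10nM) hydroxylated Luciferin-H (100uM, at its KM) to luciferin in 25mM KPO4. Compound was preincubated 10 min at 37C, then NADPH regeneration started a 60 min reaction at 37C. Luminescence was read after detection reagent, normalized to 57uM sulphaphenazole.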

For experiment [19], the target named is Cytochrome P450 2C19 (Homo sapiens) (UniProt P33261). The experiment is described as follows: qHTS Assay for Inhibitors and Substrates of Cytochrome P450 2C19 (AID 899). Also: % is scaled to controls: 0 for no effect and ±100 for the full control effect; nearly all actives have a fitted effect of over 60% in size. The gist of the method:
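Human CYP2C19 (5nM) with Luciferin-H EGE at 10uM (its KM) in 50mM KPO4 was preincubated with compound for 10 min at 37C. NADPH regeneration started a 60 min 37C reaction. Luciferin was read by luminescence, normalized to 57uM ketoconazole.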

Setting [20] is: measured here: cell count channel max response.
The mark [21] stands for this setting: measured here: lipid channel max response.

Inconclusive results are not listed. Calls of active or inactive are those of the source. Unless noted, calls follow the shape of the dose curve; as a rule, active = well fitted curve in the direction sought with a large enough effect; inconclusive = small, poorly fitted or top-dose-only effect, or another doubt; inactive = no such curve, though single readings can be large; an effect the other way counts as inactive or inconclusive. Some results are limits rather than exact numbers.

3',5'-cyclic-AMP phosphodiesterase 4B (Homo sapiens), sequence (Q07343 whole entry, looked up): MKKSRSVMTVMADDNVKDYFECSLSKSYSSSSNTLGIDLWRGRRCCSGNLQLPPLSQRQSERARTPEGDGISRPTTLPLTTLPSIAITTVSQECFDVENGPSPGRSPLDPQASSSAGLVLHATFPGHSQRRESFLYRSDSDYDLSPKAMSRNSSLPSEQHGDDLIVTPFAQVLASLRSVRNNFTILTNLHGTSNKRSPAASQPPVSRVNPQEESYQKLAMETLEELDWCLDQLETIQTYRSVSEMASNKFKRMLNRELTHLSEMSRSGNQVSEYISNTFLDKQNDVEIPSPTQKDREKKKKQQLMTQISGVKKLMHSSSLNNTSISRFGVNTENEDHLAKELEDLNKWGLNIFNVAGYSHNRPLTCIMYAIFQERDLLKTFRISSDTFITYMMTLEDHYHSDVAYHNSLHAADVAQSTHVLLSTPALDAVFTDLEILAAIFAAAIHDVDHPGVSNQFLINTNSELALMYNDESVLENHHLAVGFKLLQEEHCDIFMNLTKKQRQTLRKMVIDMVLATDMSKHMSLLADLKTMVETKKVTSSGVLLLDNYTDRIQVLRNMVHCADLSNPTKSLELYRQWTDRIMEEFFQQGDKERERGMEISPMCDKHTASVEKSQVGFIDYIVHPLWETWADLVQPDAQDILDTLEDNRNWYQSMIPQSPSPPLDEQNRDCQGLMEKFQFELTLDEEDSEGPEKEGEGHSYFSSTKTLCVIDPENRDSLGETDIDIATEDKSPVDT
Lysosomal acid glucosylceramidase (Homo sapiens), sequence (P04062 whole entry, looked up): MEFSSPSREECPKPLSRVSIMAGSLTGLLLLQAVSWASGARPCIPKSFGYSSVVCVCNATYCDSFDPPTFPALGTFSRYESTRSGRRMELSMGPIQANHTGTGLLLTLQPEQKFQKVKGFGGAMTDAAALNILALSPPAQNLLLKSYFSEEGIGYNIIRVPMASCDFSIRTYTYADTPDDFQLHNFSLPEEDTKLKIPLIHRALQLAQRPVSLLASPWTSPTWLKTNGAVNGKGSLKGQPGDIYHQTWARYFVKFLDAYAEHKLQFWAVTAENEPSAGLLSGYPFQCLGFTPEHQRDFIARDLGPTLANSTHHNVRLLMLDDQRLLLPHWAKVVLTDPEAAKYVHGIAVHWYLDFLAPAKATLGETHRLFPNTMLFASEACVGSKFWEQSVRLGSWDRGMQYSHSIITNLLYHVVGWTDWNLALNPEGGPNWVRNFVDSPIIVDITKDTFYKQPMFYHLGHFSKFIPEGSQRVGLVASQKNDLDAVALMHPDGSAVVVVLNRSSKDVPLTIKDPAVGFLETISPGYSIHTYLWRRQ
Dual specificity protein kinase CLK4 (Homo sapiens), sequence (Q9HAZ1 whole entry, looked up): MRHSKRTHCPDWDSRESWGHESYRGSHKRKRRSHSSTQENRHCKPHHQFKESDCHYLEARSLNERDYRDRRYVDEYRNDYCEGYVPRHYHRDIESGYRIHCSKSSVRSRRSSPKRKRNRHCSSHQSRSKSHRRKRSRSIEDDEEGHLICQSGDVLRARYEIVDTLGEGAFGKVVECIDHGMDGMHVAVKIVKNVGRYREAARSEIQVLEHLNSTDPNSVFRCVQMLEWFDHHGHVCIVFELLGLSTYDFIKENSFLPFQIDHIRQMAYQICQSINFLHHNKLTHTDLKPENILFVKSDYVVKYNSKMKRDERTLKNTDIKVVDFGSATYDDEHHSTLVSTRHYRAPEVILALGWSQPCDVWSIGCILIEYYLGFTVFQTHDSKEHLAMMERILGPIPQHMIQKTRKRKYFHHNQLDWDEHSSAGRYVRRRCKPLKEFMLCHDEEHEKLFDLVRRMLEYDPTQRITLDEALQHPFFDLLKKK
Ubiquitin carboxyl-terminal hydrolase 1 (Homo sapiens), sequence (O94782 whole entry, looked up): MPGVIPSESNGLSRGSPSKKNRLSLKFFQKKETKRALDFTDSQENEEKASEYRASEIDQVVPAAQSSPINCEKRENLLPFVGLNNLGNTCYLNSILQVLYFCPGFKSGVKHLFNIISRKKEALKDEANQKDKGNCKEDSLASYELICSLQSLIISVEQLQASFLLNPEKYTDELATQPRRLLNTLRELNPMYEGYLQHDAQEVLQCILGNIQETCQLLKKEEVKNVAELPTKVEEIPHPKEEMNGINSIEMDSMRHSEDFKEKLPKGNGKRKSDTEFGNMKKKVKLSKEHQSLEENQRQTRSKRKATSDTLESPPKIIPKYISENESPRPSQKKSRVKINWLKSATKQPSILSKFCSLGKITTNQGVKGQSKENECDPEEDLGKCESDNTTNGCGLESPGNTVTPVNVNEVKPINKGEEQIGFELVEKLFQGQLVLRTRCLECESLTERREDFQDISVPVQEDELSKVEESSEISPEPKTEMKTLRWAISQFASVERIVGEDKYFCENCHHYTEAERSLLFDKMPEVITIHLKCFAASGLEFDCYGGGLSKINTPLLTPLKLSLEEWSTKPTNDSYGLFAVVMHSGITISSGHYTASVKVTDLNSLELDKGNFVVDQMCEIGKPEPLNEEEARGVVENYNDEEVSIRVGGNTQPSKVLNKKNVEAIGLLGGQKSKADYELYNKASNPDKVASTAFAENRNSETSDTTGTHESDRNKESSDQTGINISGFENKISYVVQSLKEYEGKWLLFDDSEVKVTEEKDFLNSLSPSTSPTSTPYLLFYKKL
Cytochrome P450 1A2 (Homo sapiens), sequence (P05177 whole entry, looked up): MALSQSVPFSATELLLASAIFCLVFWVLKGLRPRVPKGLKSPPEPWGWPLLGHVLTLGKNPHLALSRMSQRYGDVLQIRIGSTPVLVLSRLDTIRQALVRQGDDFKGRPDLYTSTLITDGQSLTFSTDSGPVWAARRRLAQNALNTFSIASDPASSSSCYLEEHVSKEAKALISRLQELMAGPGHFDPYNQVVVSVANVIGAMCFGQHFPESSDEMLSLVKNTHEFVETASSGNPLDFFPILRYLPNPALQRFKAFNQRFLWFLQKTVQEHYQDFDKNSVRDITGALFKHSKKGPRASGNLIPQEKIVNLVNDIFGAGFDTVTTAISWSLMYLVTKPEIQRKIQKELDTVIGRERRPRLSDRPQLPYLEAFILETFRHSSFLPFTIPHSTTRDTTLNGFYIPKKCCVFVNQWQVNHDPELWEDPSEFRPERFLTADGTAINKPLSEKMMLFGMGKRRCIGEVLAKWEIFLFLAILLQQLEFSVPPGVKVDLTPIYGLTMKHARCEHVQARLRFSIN
Glucocorticoid receptor (Homo sapiens), sequence (P04150 whole entry, looked up, the tested form may be a part): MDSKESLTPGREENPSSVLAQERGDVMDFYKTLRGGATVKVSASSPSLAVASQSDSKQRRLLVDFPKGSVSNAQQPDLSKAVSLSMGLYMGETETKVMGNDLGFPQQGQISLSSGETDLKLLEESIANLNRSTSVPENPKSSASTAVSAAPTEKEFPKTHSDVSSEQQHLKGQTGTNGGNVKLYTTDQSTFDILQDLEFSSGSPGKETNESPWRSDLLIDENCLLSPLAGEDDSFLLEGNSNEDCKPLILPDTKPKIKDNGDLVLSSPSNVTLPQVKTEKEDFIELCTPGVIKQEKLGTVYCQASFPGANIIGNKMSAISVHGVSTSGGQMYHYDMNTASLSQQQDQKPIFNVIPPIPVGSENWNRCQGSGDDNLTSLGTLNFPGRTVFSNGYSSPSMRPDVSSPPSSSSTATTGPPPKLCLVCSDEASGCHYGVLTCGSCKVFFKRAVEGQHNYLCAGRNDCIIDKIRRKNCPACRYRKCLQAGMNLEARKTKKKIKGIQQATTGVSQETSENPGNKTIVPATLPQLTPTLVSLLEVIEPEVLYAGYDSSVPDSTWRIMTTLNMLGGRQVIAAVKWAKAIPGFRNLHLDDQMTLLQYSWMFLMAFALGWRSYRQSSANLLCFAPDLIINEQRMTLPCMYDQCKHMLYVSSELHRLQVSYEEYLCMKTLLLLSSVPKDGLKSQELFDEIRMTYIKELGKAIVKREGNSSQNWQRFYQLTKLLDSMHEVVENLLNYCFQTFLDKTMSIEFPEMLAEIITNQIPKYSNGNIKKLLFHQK
Cytochrome P450 2C9 (Homo sapiens), sequence (P11712 whole entry, looked up): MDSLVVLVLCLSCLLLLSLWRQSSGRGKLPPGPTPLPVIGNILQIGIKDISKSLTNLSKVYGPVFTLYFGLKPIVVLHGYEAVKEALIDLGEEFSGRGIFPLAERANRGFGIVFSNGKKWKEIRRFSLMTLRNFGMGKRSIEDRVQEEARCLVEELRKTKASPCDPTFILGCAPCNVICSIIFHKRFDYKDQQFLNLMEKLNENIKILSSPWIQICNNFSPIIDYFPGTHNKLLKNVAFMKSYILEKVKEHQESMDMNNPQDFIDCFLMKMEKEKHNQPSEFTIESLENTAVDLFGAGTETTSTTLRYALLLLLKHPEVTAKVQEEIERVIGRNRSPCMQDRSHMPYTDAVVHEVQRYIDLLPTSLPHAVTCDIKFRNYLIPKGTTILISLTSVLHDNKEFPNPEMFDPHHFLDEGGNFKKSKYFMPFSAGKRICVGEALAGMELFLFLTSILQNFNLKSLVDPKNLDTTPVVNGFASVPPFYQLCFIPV
Cytochrome P450 2C19 (Homo sapiens), sequence (P33261 whole entry, looked up): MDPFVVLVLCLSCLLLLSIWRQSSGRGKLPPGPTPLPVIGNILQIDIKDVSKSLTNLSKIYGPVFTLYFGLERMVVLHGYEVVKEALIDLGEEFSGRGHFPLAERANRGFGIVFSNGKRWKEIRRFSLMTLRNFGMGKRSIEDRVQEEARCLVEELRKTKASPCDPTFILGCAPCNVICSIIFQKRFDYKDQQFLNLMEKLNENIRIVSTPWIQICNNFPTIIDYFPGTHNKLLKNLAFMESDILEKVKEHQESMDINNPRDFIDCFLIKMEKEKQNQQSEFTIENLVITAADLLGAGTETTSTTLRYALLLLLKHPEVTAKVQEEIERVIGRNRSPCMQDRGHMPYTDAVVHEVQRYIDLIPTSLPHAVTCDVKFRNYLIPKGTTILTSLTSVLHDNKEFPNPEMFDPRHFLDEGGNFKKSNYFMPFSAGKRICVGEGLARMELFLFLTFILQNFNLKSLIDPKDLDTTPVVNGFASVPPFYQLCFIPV

On to `CN1CCN(c2ncc3nc(-c4ccc(F)cc4)c(=O)n(Cc4cccs4)c3n2)CC1`, for which the Potency in experiment [1] was > 11.4 µM (inactive); in experiment [2], 25.1 µM (active); in [3], > 9.22 µM (inactive); in [4], > 46 µM (inactive); in [7], 3.16 µM (active). Further, the Potency entry in experiment [5], in [6], in [9], in experiment [10], in experiment [11] and in [12] was “inactive” each time. In addition, the Potency result in experiment [13] was “inactive”. Besides, in experiment [8], the activity change, negative = inhibition was -3.43% (inactive). In addition, the figures for the max response in [8] (setting [20]) and in experiment [8] (setting [21]) were 8.36% and 0.564%, respectively.
As for `Cc1noc(C)c1-c1cc(NCc2cccnc2)ncn1`, the Potency in experiment [1] was > 11.4 µM (inactive); in [2], 1 µM (active); in experiment [3], > 46 µM (inactive); in experiment [4], > 46 µM (inactive); in [9], 15.8 µM (active); in experiment [10], 22.4 µM (active). The activity change, negative = inhibition is 2.04% (inactive) in experiment [14], -0.73% (inactive) in experiment [15], 9.31% [at 2.29 µM] (inactive) in experiment [18] and 2.28% (inactive) in [8]. Further, the activity, negative = inhibition in [16] was 8.46% (inactive). Also, the compound was called inactive in experiment [17]. The Potency entry in experiment [5], in experiment [12] and in experiment [13] was “inactive” each time. The values for the max response in [8] (setting [20]) and in experiment [8] (setting [21]) were 5.59% and 6.22%, respectively.
As for `O=c1c(-c2ccc(F)cc2)nc2cnc(Oc3ccccc3)nc2n1Cc1cccs1`, the values for the activity change, negative = inhibition in experiment [14], in [15] and in [8] were -11.6% (inactive), 2.8% (inactive) and -20.3% (inactive), respectively. Further, the activity, negative = inhibition in [16] is 1.3% (inactive). Besides, the Potency is > 9.22 µM (inactive) in experiment [3], > 46 µM (inactive) in [4] and 3.16 µM (active) in experiment [12]. In addition, the compound was classed as inactive in [17]. For the same compound, the Potency result in [5], in [9], in [10], in [11] and in experiment [13] was “inactive” throughout. The max response is -6.12% in experiment [8] (setting [20]) and -29.7% in experiment [8] (setting [21]).
As for `COc1ccc(-c2nc3cnc(N4CCN(C)CC4)nc3n(Cc3cccs3)c2=O)cc1`, the values for the Potency in experiment [1], in experiment [3] and in [4] were > 11.4 µM (inactive), > 9.22 µM (inactive) and > 46 µM (inactive), respectively. Besides, the Potency result in experiment [5], in experiment [19], in experiment [9], in experiment [10], in experiment [11] and in [12] was “inactive” throughout. The Potency entry in [13] was “inactive”. Also, the activity change, negative = inhibition in experiment [8] was 1.59% (inactive). The values for the max response in experiment [8] (setting [20]) and in experiment [8] (setting [21]) were 17.6% and 18%, respectively.
Consider `COc1cccc(Nc2ncc3nc(-c4ccc(Cl)cc4)c(=O)n(C4CC4)c3n2)c1`, for which the values for the activity change, negative = inhibition in [15] and in [8] were -4.19% (inactive) and -3.5% (inactive), respectively. In addition, the activity, negative = inhibition in experiment [16] is -10.8% (inactive). The results for the Potency in [3] and in [4] were > 9.22 µM (inactive) and > 46 µM (inactive), respectively. Besides, the compound was called inactive in experiment [17]. Moreover, the Potency result in [5], in [9], in experiment [10], in experiment [11], in experiment [12] and in experiment [13] was “inactive” each time. The max response in experiment [8] (setting [20]) is -0.959%; in experiment [8] (setting [21]) it was -5.52%.
Regarding `CN1CCN(c2ccnc(-c3ccoc3)n2)CC1`, the results for the activity change, negative = inhibition in experiment [14], in experiment [15] and in experiment [8] were 21.7% (inactive), -15.5% (inactive) and 0.402% (inactive), respectively. In addition, the Potency in [2] was 12.6 µM (active); in experiment [4], > 46 µM (inactive). In addition, in experiment [16], the activity, negative = inhibition is 11.2% (inactive). Besides, in experiment [17], the outcome was inactive. Besides, the Potency entry in experiment [5], in experiment [9], in experiment [10], in experiment [11], in [12] and in [13] was “inactive” each time. Moreover, the max response in [8] (setting [20]) and in [8] (setting [21]) was 20.2% each time.

The record behind these values is PubChem BioAssay (NCATS).
